Activity calls are given as the source filed them.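 Rule for the calls: active = GFP response above 150% of the DMSO control; inconclusive = Under 70 cell events counted for a yeast strain; inactive = the rest.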

A short description of the experiment: yeast TOR pathway CIT2-GFP reporter retest – flow cytometry, third cherry pick, single plex, confirmation (AID 504340).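 Note: median GFP fluorescence over all cells with no mother versus daughter split; sample signal as a ratio to the plate DMSO mean so 100% equals DMSO.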 The following applies: S. cerevisiae CIT2-GFP strain, 3 h, at 10 µM, active compounds read high. A general note: A flow cytometer gives signals particle by particle.
As for `COC1=C/C(=C/c2c(N)n3cc(C)sc3nc2=O)C=CC1=O`, the GFP response vs DMSO was 124% (inactive).

Turning to `Cc1ccc(Nc2cc(=O)[nH]c(=O)[nH]2)cc1C`, the GFP response vs DMSO is 104% (inactive).

For the molecule `CNc1nc(C)c([N+](=O)[O-])c(Nc2ccc(OC)cc2)n1`, the GFP response vs DMSO is 97.7% (inactive).

Take `Cc1nc(Nc2ccc(Br)cc2Br)c([N+](=O)[O-])c(=O)[nH]1`: the GFP response vs DMSO is 103% (inactive).

Turning to `C=CCNc1nc(N)c([N+](=O)[O-])c(Nc2ccccc2OC)n1`, the GFP response vs DMSO is 127% (inactive).

With `COc1ccc(Nc2nc(NN)nc(C)c2[N+](=O)[O-])cc1`, the GFP response vs DMSO is 94.5% (inactive).

For the molecule `Nc1c(O)ccc2c1C(=O)c1ccccc1C2=O`, the GFP response vs DMSO was 99.3% (inactive).

As for `CCN(CC)c1ncnc2ccc(Br)cc12`, the GFP response vs DMSO is 97.7% (inactive).

As to `COCCNc1nc(N)c([N+](=O)[O-])c(Nc2ccc(F)cc2)n1`, the GFP response vs DMSO was 101% (inactive).

`O=C(Nc1ccc(-c2nc3ccccc3o2)cc1)c1cccnc1`: the GFP response vs DMSO was 96.1% (inactive).

`COc1ccccc1Nc1nc(NCCCN(C)C)nc(N)c1[N+](=O)[O-]`: the GFP response vs DMSO was 107% (inactive).

As for `Cc1ccc(NN2C(=O)C=C(c3ccccc3)C2=O)cc1`, the GFP response vs DMSO was 151% (active).

Turning to `COc1cccc(NC(=O)CC(C)=O)c1`, the GFP response vs DMSO was 106% (inactive).

As to `CC(=O)Nc1ccc(-c2nc3ccccc3o2)cc1`, the GFP response vs DMSO is 99.3% (inactive).

Consider `Cc1ccc(C(=O)/C=C/Nc2cccc(O)c2)cc1`, for which the GFP response vs DMSO is 109% (inactive).

In the case of `COc1ccc(OC)c2c(=O)cc(C(=O)O)[nH]c12`, the GFP response vs DMSO was 111% (inactive).

Take `C=CCNc1ncnc2ccc(Br)cc12`: the GFP response vs DMSO was 101% (inactive).

In the case of `O=C(O)c1ccc2cccnc2c1O`, the GFP response vs DMSO is 88% (inactive).

Values taken from PubChem BioAssay AID504340 (NMMLSC, 2011).
